The entries come from a sample that favours hits as a whole.
Algae TAG accum: inducers of triacylglycerol accumulation in Chlamydomonas reinhardtii algae; 44,000 compounds, 0.84% hits; calls only at 10 µM (by protocol); Chlamydomonas reinhardtii TAG, Nile Red fluorescence, 72 h; AID 1159537; call rule not given here;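 note: hits raise Nile Red signal meaning more stored TAG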
Calls only; . = inactive; + = active, no number.

SMILES | Algae TAG accum
Cc1ccc(OCC(O)CN2CCN(Cc3ccccc3)CC2)cc1C (centres undefined) | .
C=C(C)CN(CC)C(=O)C1CCN(Cc2cccnc2)CC1 | .
Clc1ccccc1-c1nnc(-c2ccccc2)o1 | +
COc1cccc(NC(=O)CC(c2ccccc2)c2ccccc2O)c1 (centres undefined) | .
COc1ccc(CN2CCN(Cc3cccc([N+](=O)[O-])c3)CC2)cc1 | .
Cc1ccc(S(=O)(=O)c2ccc(C)cc2)cc1 | .
CCN(CC)CC#CC(C)(O)C(C)C (centres undefined) | .
c1coc(CN2CCN(C3CCCCC3)CC2)c1 | +
O=C(COc1ccc(Br)cc1)NC1CCCC1 | .
COc1cc(CN2CCN(c3cccc(Cl)c3)CC2)cc(OC)c1O | .
Cc1c(N/C=C/C(=O)c2cccs2)c(=O)n(-c2ccccc2)n1C | +
Cc1ccc(CN2CCC(C(=O)N3CCN(c4ccccc4F)CC3)CC2)cc1 | .
Clc1cccc(N2CCN(Cc3ccsc3)CC2)c1 | +
COc1cc(NCc2ccc3c(c2)Cc2ccccc2-3)cc(OC)c1OC | .
COc1cc(CN2CCN(c3ccc([N+](=O)[O-])cc3)CC2)cc(Br)c1O | .
COc1cc(C(=O)Nc2nc3c(s2)CCCC3)cc(OC)c1OC | +
C=C(C)CN(CC)C(=O)C1CCN(Cc2ccc(Cl)cc2)CC1 | +
CC1(C)CC(NC(=O)Cc2ccccc2[N+](=O)[O-])CC(C)(C)N1 | +
O=C1C2C(C(=O)N1c1nccs1)C1C=CC2C12CC2 (centres undefined) | .
Cc1cc(C=O)c(C)n1-c1ccc(Br)cc1F | +
O=C(Nc1ccccc1F)c1c(F)c(F)c(F)c(F)c1F | .
O=[N+]([O-])c1ccc(OCCCN2CCCC2)cc1 | .
COc1cc([N+](=O)[O-])ccc1NC(=O)c1ccc(C)c(C)c1 | .
CCCCc1nnc(NC(=O)c2ccc([N+](=O)[O-])cc2)s1 | .
Cc1cccc(C(=O)Nc2sc(C)c(C)c2C(=O)O)c1 | .
SMILES | Algae TAG accum
Cc1ccc(C(=O)c2ccc(N3CCN(C(=O)c4cccs4)CC3)c(F)c2)cc1C | .
COc1cc([N+](=O)[O-])ccc1NC(=O)c1c(F)c(F)c(F)c(F)c1F | +
O=C(NCc1cccs1)C1CC1c1ccccc1 (centres undefined) | .
CC1CCCCN1S(=O)(=O)c1ccc(NC(=O)c2ccccc2[N+](=O)[O-])cc1 (centres undefined) | .
O=C(O)c1ccc2c(c1)C(=O)N(CCO)C2=O | .
NC(=O)C1CCN(Cc2ccc(F)cc2)CC1 | .
COc1ccc(OCC(=O)Nc2c(C)n(C)n(-c3ccccc3)c2=O)cc1 | .
Cc1ccc(OCC(O)CN(C)C2CCCCC2)cc1C (centres undefined) | +
COc1ccc(N2C(=O)CC(N3CCC(C(O)(c4ccccc4)c4ccccc4)CC3)C2=O)cc1 (centres undefined) | .
CN1CCCN(Cc2ccco2)CC1 | .
COc1cccc(Nc2ncnc3c2cnn3-c2ccccc2)c1 | .
COc1ccc(OC)c(CN2CCN(Cc3cc(OC)c(OC)c(OC)c3)CC2)c1 | .
Oc1ccc(-c2ccccc2)cc1O | .
O=C(CSc1nnnn1-c1ccc(Cl)cc1)Nc1ccc(Cl)cc1Cl | .
CC1CN(CC(O)COc2ccc(Cl)cc2Cl)CC(C)O1 (centres undefined) | .
COc1ccc(CC(=O)Nc2ccc(NC(=O)c3ccc(Cl)cc3Cl)cc2)cc1OC | .
Cc1ccc(OCCSc2nc(N)cc(N)n2)c(C(C)C)c1 | .
O=C1C(=O)N(CCCN2CCOCC2)C(c2ccc([N+](=O)[O-])cc2)C1=C(O)c1ccc(F)cc1 (centres undefined) | .
Cc1ccnc(NS(=O)(=O)c2ccc(NC(=O)C(Cl)Cl)cc2)n1 | .
CN(CCO)C12CC3CC(CC(C3)C1)C2 | .
COc1ccc(N2CCN(Cc3ccsc3)CC2)cc1 | +
CC1CCCCC1NCc1ccc([N+](=O)[O-])cc1 (centres undefined) | .
COc1ccccc1CN1CCC(C(=O)N(CCN(C)C)Cc2ccccc2)CC1 | .
Cc1c(C(=O)Nc2ccc(F)c(Cl)c2)cccc1[N+](=O)[O-] | .
CC1CCC(N2CCN(c3ccccc3)CC2)C1 (centres undefined) | +
SMILES | Algae TAG accum
O=[N+]([O-])c1ccc(OCCCCN2CCCCC2)cc1 | .
CC(C)(C)SCCNS(=O)(=O)c1ccccc1[N+](=O)[O-] | .
Cc1cc(N)ccc1-c1ccc([N+](=O)[O-])cc1C | .
CCCC(=NC)C1=C(O)CC(C)(C)CC1=O | .
COc1cc(C(=O)N2CCN(Cc3ccccc3F)CC2)cc(OC)c1OC | .
CC(=O)N1CCN(C2CCC(C)CC2)CC1 (centres undefined) | .
COc1ccc(CC(=O)NC2CCCC2)cc1 | .
COc1ccccc1CC(=O)Nc1ccc(C(=O)Nc2nccs2)cc1 | .
COc1ccc(CN2CCCCC2C)c(C)c1C (centres undefined) | .
Clc1ccc(OCCN2CCOCC2)c(Br)c1 | .
O=C1CC(N2CCN(Cc3ccc4c(c3)OCO4)CC2)C(=O)N1CCc1ccccc1 (centres undefined) | +
CCOc1ccc(CN(C)C2CCN(C)CC2)cc1 | .
Cc1ccccc1OCCCCN1CCCCC1 | .
O=Cc1cc2c3c(c1O)CCCN3CCC2 | .
Cc1nn(-c2ccccc2)c2sc(C(=O)NCc3ccco3)cc12 | .
O=[N+]([O-])c1cccc(CN2CCN(Cc3c[nH]c4ccccc34)CC2)c1 | .
O=C1CC(N2CCC(C(O)(c3ccccc3)c3ccccc3)CC2)C(=O)N1c1ccc(F)cc1 (centres undefined) | +
CCN(CC)CCCN1C(=O)C(=O)C(=C(O)c2ccccc2)C1c1cccnc1 (centres undefined) | .
Cc1ccc(N2CCN(C3C4CC5CC(C4)CC3C5)CC2)cc1 (centres undefined) | .
Cc1ccc(C(O)=C2C(=O)C(=O)N(CCCn3ccnc3)C2c2ccncc2)cc1 (centres undefined) | .
Cc1onc(-c2ccccc2)c1C(=O)Nc1cccc(Br)c1 | .
CC(=O)c1ccc(N2CCN(C(=O)c3cc(F)c(F)cc3Cl)CC2)c(F)c1 | .
Cc1cc(NCc2ccccc2)nc(N2CCOCC2)n1 | +
Cc1cc(=O)[nH]c(NCc2ccccc2)n1 | .
Cc1cc(Br)ccc1OCCCN1CCN(C)CC1 | +
SMILES | Algae TAG accum
COc1ccc(OCCCN2CCCC(C)C2)cc1 (centres undefined) | +
Cc1cc(Br)ccc1OCCN1CCN(C)CC1 | .
O=C(Nc1ccc(NC(=O)c2ccco2)c(Cl)c1)c1ccco1 | .
Cc1ccc(CNC(=O)C(=O)NCc2ccccc2Cl)cc1 | .
CCCC1(O)CC(c2ccccc2)NC(c2ccccc2)C1C (centres undefined) | .
c1ccc(N2CCN(Cc3ccsc3)CC2)nc1 | .
Cc1ccc(C(=O)c2ccc(N3CCN(C)CC3)c(F)c2)cc1C | +
Cc1cccc(NC(=O)CC(C)c2ccccc2)n1 (centres undefined) | .
Cc1cccc(C(=O)Nc2ccc(C)cc2NC(=O)c2cccc(C)c2)c1 | .
O=C(Nc1ccc(F)c(Cl)c1)c1cccc(Cl)c1Cl | .
CS(=O)(=O)N1CCN(C2C3CC4CC(C3)CC2C4)CC1 (centres undefined) | +
CC1=CC(c2ccc(Cl)cc2)n2nc(N)nc2N1 (centres undefined) | .
O=[N+]([O-])c1cccc(CN2CCN(C3CC4CCC3C4)CC2)c1 (centres undefined) | .
CC(=O)c1sc(N2N=C(c3ccc(CC(C)C)cc3)CC2c2ccco2)nc1C (centres undefined) | .
Oc1ccc(Br)cc1CN1CCN(C2CC3CCC2C3)CC1 (centres undefined) | .
C=CCC(C)(CC=C)NS(=O)(=O)c1ccc(NC(C)=O)cc1 | .
O=[N+]([O-])c1ccc(OCCCCN2CCOCC2)cc1 | +
